Results reported in PubChem BioAssay (NCATS).
Several values for one entry are separate records, joined by “and”; a condition that tells them apart may be missing. Equal entries are not always repeated. Results filed as inconclusive are left out. A call without a number means that no potency is given here. A number with no mark means an inactive call. Activity calls are given as the source filed them. Calls follow the shape of the dose curve; as a rule, active = well fitted inhibition curve with a large enough effect; inconclusive = small, poorly fitted or top-dose-only effect; inactive = flat fitted curve, though single readings scatter.

Experiments:
HaCat = assay: Cytotoxic Profiling of Annotated Libraries Using Quantitative High-Throughput Screening (AID 1296008); settings: Five cell lines viability, CellTiter-Glo ATP luminescence, 48-72 h; max response: stronger effect = lower value
In short: (§1)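 Cells exposed to compounds for 48 or 72 hr at 37 degrees Celsius. Viability read as ATP-coupled luminescence with CellTiter-Glo after 10 min at room temperature.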

SC27B = assay: qHTS profiling for inhibitors of Plasmodium falciparum proliferation (AID 504749); settings: P. falciparum in erythrocytes, SYBR Green DNA, 72 h; series mostly up to 28.7 µM
In short: (§2)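 SYBR Green fluorescence (ex 485 nm, em 535 nm) reports parasite DNA after 72 h compound exposure of infected red cells at 0.3% parasitemia, 2.5% hematocrit; signal normalized to 0.29 uM artemisinin and vehicle wells.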

TAB109 = assay: as above; settings: P. falciparum in erythrocytes, SYBR Green DNA, 72 h; series mostly up to 28.7 µM
In short: as §2

TAB113 = assay: as above; settings: P. falciparum in erythrocytes, SYBR Green DNA, 72 h; series mostly up to 28.7 µM
In short: as §2

TAB165 = assay: as above; settings: P. falciparum in erythrocytes, SYBR Green DNA, 72 h; series mostly up to 28.7 µM
In short: as §2

CRL-7250 = normal cell line; assay: Cytotoxic Profiling of Annotated Libraries Using Quantitative High-Throughput Screening (AID 1296008); settings: Five cell lines viability, CellTiter-Glo ATP luminescence, 48-72 h; max response: stronger effect = lower value
In short: as §1

HEK293 = assay: as above; settings: Five cell lines viability, CellTiter-Glo ATP luminescence, 48-72 h; max response: stronger effect = lower value
In short: as §1

KB-3-1 = assay: as above; settings: Five cell lines viability, CellTiter-Glo ATP luminescence, 48-72 h; max response: stronger effect = lower value
In short: as §1

NIH3T3 = assay: as above; settings: Five cell lines viability, CellTiter-Glo ATP luminescence, 48-72 h; max response: stronger effect = lower value
In short: as §1

W2 = assay: qHTS profiling for inhibitors of Plasmodium falciparum proliferation (AID 504749); settings: P. falciparum in erythrocytes, SYBR Green DNA, 72 h; series mostly up to 28.7 µM
In short: as §2
Also: nearly all actives have a fitted effect of over 60% in size.
Potency is read from the fitted curve at half-maximal effect.

## Nc1nc2ccc([N+](=O)[O-])cc2s1
HaCat
  Potency: 27.3 µM (active)

## Cc1nc2ccccc2n1Cc1ccc(Cl)cc1
SC27B
  Potency: inactive
TAB109
  Potency: inactive
TAB113
  Potency: inactive
TAB165
  Potency: inactive
CRL-7250
  Potency: 2.11 µM (active)
HEK293
  Potency: 1.68 µM (active)
KB-3-1
  max response: -8.87%
NIH3T3
  max response: -22.4%

## COc1cc(NC(C)CCCN)c2ncccc2c1 (stereo unspecified)
CRL-7250
  max response: 4.62%
HaCat
  outcome: inactive
KB-3-1
  max response: 20.7%
NIH3T3
  outcome: inactive

## CC(=O)O[C@H]1C[C@@]2(C)[C@@H](C[C@@H](O)[C@H]3[C@@]4(C)CC[C@@H](O)[C@@H](C)[C@@H]4CC[C@@]32C)/C1=C(\CCC=C(C)C)C(=O)O
CRL-7250
  outcome: inactive
HEK293
  max response: -11.3%
NIH3T3
  outcome: inactive

## O=c1[nH]c2ccccc2n1CCCN1CCN(C(c2ccccc2)c2ccccc2)CC1
W2
  Potency: 6.75 µM (active)
CRL-7250
  max response: -27.4%
HEK293
  Potency: 16.8 µM (active)
HaCat
  max response: -21.6%
NIH3T3
  max response: -21.6%

## COc1cc(CNC(=O)CCCC/C=C/C(C)C)ccc1O
SC27B
  Potency: inactive
TAB109
  Potency: inactive
TAB113
  Potency: inactive
TAB165
  Potency: inactive
W2
  Potency: inactive
CRL-7250
  max response: 3.92%
HEK293
  max response: -1.55%
KB-3-1
  max response: -0.699%
  outcome: inactive
NIH3T3
  max response: -2.4%

## CCCC(=O)OC[C@@H](OC(=O)CCC)[C@@H](OC(=O)CCC)[C@H](Cn1c2nc(=O)[nH]c(=O)c-2nc2cc(C)c(C)cc21)OC(=O)CCC
CRL-7250
  outcome: inactive
HaCat
  max response: 4.67%
KB-3-1
  max response: 23.7%
NIH3T3
  outcome: inactive

## CC1OC1P(=O)(O)O (stereo unspecified)
SC27B
  Potency: inactive
TAB113
  Potency: inactive
TAB165
  Potency: inactive
W2
  Potency: inactive

## O=C(O)COc1ccc(C(=O)c2cccs2)c(Cl)c1Cl
SC27B
  Potency: inactive
TAB109
  Potency: inactive
TAB113
  Potency: inactive
TAB165
  Potency: inactive
W2
  Potency: inactive

## Cc1[nH]cnc1CN1CCc2c(c3ccccc3n2C)C1=O
SC27B
  Potency: inactive
TAB109
  Potency: inactive
TAB113
  Potency: inactive
TAB165
  Potency: inactive
W2
  Potency: inactive

## O=C(O)/C=C/C(O)c1ccc(Cl)cc1 (stereo unspecified)
SC27B
  Potency: inactive
TAB109
  Potency: inactive
TAB113
  Potency: inactive
TAB165
  Potency: inactive
W2
  Potency: inactive

## Oc1c(Br)cc(Br)c2cccnc12
SC27B
  Potency: inactive
TAB109
  Potency: inactive
W2
  Potency: inactive

## CCN(CC)CCCCNc1ncc2cc(-c3c(Cl)cccc3Cl)c(NC(=O)NC(C)(C)C)nc2n1
HaCat
  Potency: 20.6 µM (active)
NIH3T3
  Potency: 1.16 µM (active)

## CC(C)Cc1ccc([C@H](C)C(=O)O)cc1
KB-3-1
  max response: -10.1%

## C#C[C@]1(O)CC[C@H]2[C@@H]3CCc4cc(O)ccc4[C@H]3CC[C@@]21C
SC27B
  Potency: inactive
TAB109
  Potency: inactive
TAB113
  Potency: inactive
TAB165
  Potency: inactive
W2
  Potency: inactive
HaCat
  Potency: 4.73 µM (active)
NIH3T3
  max response: -26.3%

## C[S+](CC[C@H](N)C(=O)O)C[C@H]1O[C@@H](n2cnc3c(N)ncnc32)[C@H](O)[C@@H]1O (stereo partly specified)
SC27B
  Potency: inactive
W2
  Potency: inactive

## CCCCCCOc1ccccc1C(N)=O
SC27B
  Potency: inactive
TAB109
  Potency: inactive
TAB113
  Potency: inactive
TAB165
  Potency: inactive
W2
  Potency: inactive
HaCat
  max response: -20.5%
KB-3-1
  max response: 0.591%
NIH3T3
  max response: -8.29%

## C[N+](C)(C)CCOP(=O)(O)OP(=O)([O-])OC[C@H]1O[C@@H](n2ccc(N)nc2=O)[C@H](O)[C@@H]1O
KB-3-1
  max response: 10.6% and -5.11%

## CCCCCC[C@@H](O)C/C=C\CCCCCCCC(=O)O
SC27B
  Potency: inactive
TAB109
  Potency: inactive
TAB113
  Potency: inactive
TAB165
  Potency: inactive
W2
  Potency: inactive
KB-3-1
  max response: -2.77% and 6.21% and -9.38%

## COC(=O)C1=C(C)NC(C)=C(C(=O)OCC(C)C)C1c1ccccc1[N+](=O)[O-] (stereo unspecified)
TAB109
  Potency: 8.91 µM (active)
TAB165
  Potency: 10 µM (active)
W2
  Potency: 6.01 µM (active)
HaCat
  max response: 0.281%
NIH3T3
  max response: -5.79%

## NS(=O)(=O)c1ccc(-n2nc(C(F)(F)F)cc2-c2ccc(Cl)cc2)cc1
HaCat
  outcome: inactive
KB-3-1
  max response: -3.63%
NIH3T3
  max response: -15.5%

## C=C(Nc1ccc(OCC)cc1)Nc1ccc(OCC)cc1
SC27B
  Potency: inactive
TAB109
  Potency: inactive
TAB113
  Potency: inactive
TAB165
  Potency: inactive
KB-3-1
  max response: -11.3% and -9.03%

## CC[C@H]1OC(=O)[C@H](C)[C@@H](O[C@H]2C[C@@](C)(OC)[C@@H](O)[C@H](C)O2)[C@H](C)[C@@H](O[C@@H]2O[C@H](C)C[C@H](N(C)C)[C@H]2O)[C@](C)(O)C[C@@H](C)C(=O)[C@H](C)[C@@H](O)[C@]1(C)O
KB-3-1
  max response: 12% and -5.16%

## CN1[C@@H](CC(=O)c2ccccc2)CCC[C@H]1C[C@H](O)c1ccccc1
TAB165
  Potency: 14.1 µM (active)
W2
  Potency: 5.36 µM (active)
KB-3-1
  max response: -11.5%

## O=C(O)[C@H](O)[C@@H](O)[C@H](O)[C@H](O)CO
SC27B
  Potency: inactive
TAB109
  Potency: inactive
TAB113
  Potency: inactive
TAB165
  Potency: inactive
W2
  Potency: inactive
KB-3-1
  max response: 1.75% and -7.15%

## CC(=O)[C@]1(O)Cc2c(O)c3c(c(O)c2[C@@H](O[C@H]2C[C@H](N)[C@H](O)[C@H](C)O2)C1)C(=O)c1c(O)cccc1C3=O
SC27B
  Potency: 12.6 µM (active)
TAB109
  Potency: 7.08 µM (active)
TAB113
  Potency: 7.08 µM (active)
TAB165
  Potency: 5.01 µM (active)
W2
  Potency: 4.26 µM (active)
KB-3-1
  Potency: 4.61 µM (active) and 5.17 µM (active)

## C=CC(N)CCC(=O)O (stereo unspecified)
SC27B
  Potency: inactive
TAB109
  Potency: inactive
TAB113
  Potency: inactive
TAB165
  Potency: inactive
W2
  Potency: inactive
KB-3-1
  max response: 3.37%

## COc1cc(/C=C/C(=O)CC(=O)/C=C/c2ccc(O)c(OC)c2)ccc1O
W2
  Potency: 6.75 µM (active)

## CC1(C)C[C@@H]1C(=O)N/C(=C\CCCCSC[C@H](N)C(=O)O)C(=O)O
SC27B
  Potency: inactive
TAB109
  Potency: inactive
TAB113
  Potency: inactive
TAB165
  Potency: inactive
W2
  Potency: inactive
KB-3-1
  max response: 4.27% and -2.38%

## Cc1ccccc1CNc1ncnc2c1ncn2C1OC(CO)C(O)C1O (stereo unspecified)
SC27B
  Potency: inactive
TAB109
  Potency: inactive
TAB113
  Potency: inactive
TAB165
  Potency: inactive
W2
  Potency: inactive
